# From the supplement of paper PMC6555819
# Experiments:
# Test in all cases: PBM binding z-score (relative to random genomic background probes); higher = stronger binding; sequences stand for … in GC…GCGATTGACAGCGTAGAATGAAGG
# [1] = tested on: FXR:RXRa (NR concentration 270 nM, RXRa partner concentration 90 nM)
# Outline: (§1)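 Random background probes are the reference for binding z-scores. These scores derive from regression-normalized fluorescence on custom Agilent 4×180K protein-binding microarrays incubated 1 h with ligand-free nuclear receptor dimers. Binding was detected with antibodies against each partner (one per run).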
# [2] = tested on: LXRa:RXRa (NR concentration 270 nM, RXRa partner concentration 90 nM)
# Outline: as §1
# [3] = tested on: LXRa homodimer (NR concentration 270 nM)
# Outline: as §1
# [4] = tested on: LXRb:RXRa (NR concentration 270 nM, RXRa partner concentration 90 nM)
# Outline: as §1
# [5] = tested on: LXRb homodimer (NR concentration 270 nM)
# Outline: as §1
# [6] = tested on: PPARa:RXRa (NR concentration 270 nM, RXRa partner concentration 90 nM)
# Outline: as §1
# [7] = tested on: PPARg:RXRa (NR concentration 180 nM, RXRa partner concentration 90 nM)
# Outline: as §1
# [8] = tested on: PPARg:RXRa 270nM:90nM, anti-RXR (NR concentration 270 nM, RXRa partner concentration 90 nM)
# Outline: as §1
# [9] = tested on: PPARg:RXRa 30nM:10nM, anti-RXR (NR concentration 30 nM, RXRa partner concentration 10 nM)
# Outline: as §1
# [10] = tested on: PPARg:RXRa 90nM:30nM, anti-RXR (NR concentration 90 nM, RXRa partner concentration 30 nM)
# Outline: as §1
# [11] = tested on: PPARg:RXRa DBDmut IVT, anti-RXR (DBD mutation: RXRa K156A/R161A, NR concentration 270 nM, RXRa partner concentration 90 nM)
# Outline: as §1
# [12] = tested on: PPARg:RXRa IVT, anti-PPARg (NR concentration 270 nM, RXRa partner concentration 90 nM)
# Outline: as §1
# [13] = tested on: PPARg DBDmut:RXRa IVT, anti-PPARg (DBD mutation: PPARg1 K132A/R137A, NR concentration 270 nM, RXRa partner concentration 90 nM)
# Outline: as §1
# [14] = tested on: PPARg DBDmut IVT, anti-PPARg (DBD mutation: PPARg1 K132A/R137A, NR concentration 270 nM)
# Outline: as §1
# [15] = tested on: PPARg homodimer (NR concentration 180 nM)
# Outline: as §1
# [16] = tested on: PXR:RXRa (NR concentration 270 nM, RXRa partner concentration 90 nM)
# Outline: as §1
# [17] = tested on: PXR homodimer (NR concentration 270 nM)
# Outline: as §1
# [18] = tested on: RARa:RXR (NR concentration 270 nM, RXRa partner concentration 90 nM)
# Outline: as §1
# [19] = tested on: RARa homodimer (NR concentration 270 nM)
# Outline: as §1
# [20] = tested on: RARb:RXRa (NR concentration 270 nM, RXRa partner concentration 90 nM)
# Outline: as §1
Sequence,PBM binding z-score [1],PBM binding z-score [2],PBM binding z-score [3],PBM binding z-score [4],PBM binding z-score [5],PBM binding z-score [6],PBM binding z-score [7],PBM binding z-score [8],PBM binding z-score [9],PBM binding z-score [10],PBM binding z-score [11],PBM binding z-score [12],PBM binding z-score [13],PBM binding z-score [14],PBM binding z-score [15],PBM binding z-score [16],PBM binding z-score [17],PBM binding z-score [18],PBM binding z-score [19],PBM binding z-score [20]
TCTTGTAGATCAGCAGGTTAATAAAGCTGGCCAA,0.186,0.321,-0.0562,0.223,-0.339,0.462,-0.26,1.38,2.55,1.7,1.69,0.368,0.134,0.645,-0.332,0.185,-0.721,0.556,0.0648,0.000915
TCTAGTTTGTCAAAGGTCACACACTCGAAATGCG,6,5.79,5.08,5.68,2,6.11,8.39,8.19,7.6,8.39,2.53,4.9,1.7,3.34,4.88,5.82,1.78,6.66,2.78,4.98
TCATATAGGTAAAAGGTGAAAATCGGTGTGGTAA,2.32,2.08,0.347,2.14,0.2,5.34,9.36,8.69,8.68,9.26,5.1,5.08,1.43,0.511,2.07,1.97,0.321,3.05,1.48,1.78
